Experimental data reported in PubChem BioAssay (NCI).
Compounds without any hit were thinned out: in the full panel of roughly 83,000, 20% have a hit.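 Assay: single dose, 48 h. Readout: percent growth (0 = no net growth; negative = cell death). Active: <10.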 Values without a mark were called inactive. Active and inactive are the calls of the source.

Columns and labels:
Assay in all cases: NCI-60 one-dose screen, 48 h (100 = growth as untreated, 0 = no growth, -100 = all killed)
Conditions in all cases: 10 µM unless noted
NCI-H23 lung = tested on: NCI-H23 lung
NCI-H226 lung = tested on: NCI-H226 lung
NCI-H322M lung = tested on: NCI-H322M lung
HOP-62 NSCLC = tested on: HOP-62 NSCLC
NCI-H460 lung = tested on: NCI-H460 lung
HOP-92 NSCLC = tested on: HOP-92 NSCLC
NCI-H522 lung = tested on: NCI-H522 lung
A549/ATCC NSCLC = tested on: A549/ATCC NSCLC
786-0 renal = tested on: 786-0 renal
COLO 205 colon = tested on: COLO 205 colon
DU-145 prostate = tested on: DU-145 prostate
K-562 leukemia = tested on: K-562 leukemia
MALME-3M melanoma = tested on: MALME-3M melanoma
MDA-MB-231 breast = tested on: MDA-MB-231 breast
RXF 393 renal = tested on: RXF 393 renal
SF-268 CNS = tested on: SF-268 CNS
SF-295 CNS = tested on: SF-295 CNS
SF-539 CNS = tested on: SF-539 CNS
UACC-257 melanoma = tested on: UACC-257 melanoma
M14 melanoma = tested on: M14 melanoma

Structure (SMILES)	growth (NCI-H23 lung)	growth (NCI-H226 lung)	growth (NCI-H322M lung)	growth (HOP-62 NSCLC)	growth (NCI-H460 lung)	growth (HOP-92 NSCLC)	growth (NCI-H522 lung)	growth (A549/ATCC NSCLC)	growth (786-0 renal)	growth (COLO 205 colon)	growth (DU-145 prostate)	growth (K-562 leukemia)	growth (MALME-3M melanoma)	growth (MDA-MB-231 breast)	growth (RXF 393 renal)	growth (SF-268 CNS)	growth (SF-295 CNS)	growth (SF-539 CNS)	growth (UACC-257 melanoma)	growth (M14 melanoma)
COc1cc(-c2cc3ncccc3c3[nH]c(=O)c4cccnc4c23)cc(OC)c1OC	44.5%	28.3%	52.6%	30.3%	8.58% (active)	30.6%	34.3%	23.8%	24.7%	-18.6% (active)	14.1%	10.5%	55.4%	36.7%	-3.08% (active)	51.2%	12.6%	5.37% (active)	51.5%	12.8%
CC1(C)C=CC[C@]2(C)[C@H]3CC[C@@H]4[C@H]5[C@H](C(=O)/C=C/c6cccnc6)CC[C@]5(CO)CC[C@@]4(C)[C@]3(C)CC[C@@H]12	-60% (active)	-54.1% (active)	9.88% (active)	-81.3% (active)	-62.4% (active)	-92.7% (active)	-73.7% (active)	-41.5% (active)	-59.8% (active)	-71.9% (active)	-94.2% (active)	-29.3% (active)	-85% (active)	-77.6% (active)	-86.7% (active)	-57.6% (active)	-91.4% (active)	-96.2% (active)	-49.7% (active)	-74.4% (active)
C#CCn1c(C)cc(C)c(C#N)c1=O	107%	114%	103%	109%	107%	98.3%	103%	104%	99.9%	110%	110%	103%	96.9%	101%	124%	98.3%	99.7%	97.7%	103%	106%
COc1cc2nc(Cl)nc(Nc3cccc(C(=O)/C=C/c4ccccc4)c3)c2cc1OC	68.6%	66.1%	90.3%	70.1%	89%	82.2%	56.9%	74.5%	52.7%	62.9%	87.7%	9.16% (active)	78%	67.6%	68.4%	85.9%	69.5%	2.74% (active)	96.5%	51.2%
O=C1c2cc3c(cc2-c2c1c1ccc(F)cc1c(=O)n2CCCN1CCOCC1)OCO3	40.6%	20.4%	79.8%	18.9%	14.1%	68.4%	25.5%	33.8%	24.1%	55.1%	28.4%	41.6%	101%	105%	70.6%	43.3%	21.7%	11.2%	62.7%	23.2%
O=C(O)/C(=C/c1ccc(O)cc1)c1ccccc1	93.9%	100%	100%	88.8%	108%	83.1%	95%	93%	92.2%	120%	97.9%	104%	94.5%	103%	70.6%	95.8%	105%	122%	90.3%	97.5%
C[C@H]1[C@@H]2[C@H]3CC[C@@H]4[C@@]5(C)Cc6c([nH]c7ccccc67)C(C)(C)[C@@H]5CC[C@@]4(C)[C@]3(C)CC[C@]23CO[C@]1(C)[C@@H](C(=O)/C=C/c1ccccn1)C3	91.7%	101%	112%	109%	98.3%	67.2%	92.1%	89.4%	106%	102%	102%	72.5%	106%	85%	89.3%	88.8%	99.4%	84.9%	103%	93.6%
COc1ccc2c(c1)c(-c1nc(-c3c[nH]c4ncccc34)cs1)cn2CCCN1CCCCC1	73.1%	70.8%	56.4%	37.4%	5.78% (active)	24.9%	67.6%	41.3%	-75.1% (active)	-74.9% (active)	46.1%	-58.8% (active)	-70.9% (active)	29.3%	35.9%	52.7%	68.2%	-63.6% (active)	71.8%	-84.1% (active)
OCC1OC(n2cnc3c(Cl)ncnc32)CC1O (stereo not given)	118%	97.7%	101%	114%	104%	89.5%	101%	104%	107%	104%	113%	103%	97.5%	106%	103%	99.1%	114%	96.2%	110%	104%
COc1ccc2c(c1)c(-c1nc(-c3cn(C)c4ncccc34)cs1)cn2CCN	81.2%	84.2%	77.2%	77.1%	31.7%	57.8%	93%	45.7%	94.4%	77%	69.6%	68.6%	105%	63.3%	96.1%	95.8%	99.1%	89.1%	98.3%	97.3%
N=C(N)c1ccc(-c2ccc(-c3cc(F)cc(F)c3)o2)nc1	87.8%	86.6%	96.4%	78.4%	99.4%	59%	99.1%	94.8%	95.6%	63.4%	104%	15.9%	97.3%	78.3%	75.2%	90.8%	95.9%	88.4%	115%	94.7%
CC1(C)CC[C@]2(C(=O)Nc3ccccn3)CC[C@]3(C)C(=CC[C@@H]4[C@@]5(C)C/C(=C/c6ccncc6)C(=O)C(C)(C)[C@@H]5CC[C@]43C)[C@@H]2C1	34.4%	28.1%	62.6%	70.9%	6.3% (active)	43.4%	40.1%	26.6%	44.2%	2.97% (active)	33.9%	11%	-2.79% (active)	48.8%	-21.5% (active)	72.5%	30.8%	16.2%	48.4%	20.6%
O=C1/C(=C\c2ccc(Br)o2)SC(=S)N1CCc1ccc(O)cc1	49.7%	97.3%	88.3%	83.5%	107%	55.3%	37.8%	100%	78.7%	97.8%	43%	65.6%	69%	53.2%	51.9%	96%	94.9%	52.3%	77.2%	73.7%
CC1(C)CC[C@]2(CO)CC[C@]3(C)C(=CC[C@@H]4[C@@]5(C)CC[C@H](NCO)C(C)(C)[C@@H]5CC[C@]43C)[C@@H]2C1	-64.8% (active)	43.1%	7.27% (active)	-32.1% (active)	-70.5% (active)	22.2%	-29.5% (active)	-50% (active)	-80% (active)	-71.5% (active)	-49.9% (active)	-36.8% (active)	-76.3% (active)	-80% (active)	-88% (active)	63.1%	-30.5% (active)	-18.5% (active)	10.5%	-53% (active)
N=c1c(S(=O)(=O)c2ccccc2)cc2c(=O)n3ccccc3nc2n1C1CCCC1	95.8%	91.9%	74.9%	79%	105%	39.4%	92%	80.2%	80.8%	113%	93.2%	76.6%	108%	64%	86%	83.5%	91.2%	83.7%	111%	110%
